Source: the supplement of paper PMC8269313
Counter-ions that a name gives are not always drawn.

System: 4T1
Test: % inhibition of 4T1 cell number vs DMSO control; higher = stronger growth inhibition
Conditions: 1 µM, 3 days
In short: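 4T1-H2B-GFP mouse breast cancer cells (3000 per well, 2% FBS medium) were seeded in 96-well imaging plates on plastic, denuded lung or mCAF1 fibroblast-derived matrix, Matrigel (15 μg/mL) or 0.2% gelatin; edge wells were left unused. After 16 h, kinase inhibitors were added at 1 μM final for 3 days. Plates were formalin-fixed, DAPI-stained and imaged on an INCell Analyzer 2200, and GFP-positive nuclei were counted. Percent inhibition of cell number was calculated relative to DMSO control.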

[1] = substrate: lung fibroblast-derived matrix
[2] = substrate: mCAF1 fibroblast-derived matrix

Row | Compound | % inhibition of 4T1 cell number (substrate: Matrigel) | % inhibition of 4T1 cell number (substrate: gelatin) | % inhibition of 4T1 cell number [1] | % inhibition of 4T1 cell number [2] | % inhibition of 4T1 cell number (substrate: plastic)
1 | CCN(CC)CCCCN1c2ccccc2Oc2ccc(Cl)cc21 [Akt Inhibitor X] | 72.7% | 46.6% | -2.93% | -26.9% | 40%
2 | Oc1cccc(-c2nc(N3CCOCC3)c3oc4ncccc4c3n2)c1 | 22.6% | 4.53% | -18.2% | 70.3% | -7.68%
3 | CN[C@@H]1C[C@H]2O[C@@](C)([C@@H]1OC)n1c3ccccc3c3c4c(c5c6ccccc6n2c5c31)C(=O)N[C@H]4O | 99.4% | 99.2% | 14.1% | 88.8% | 95.5%
4 | CC(C)(C)c1nc2c3cc[nH]c(=O)c3c3cc(F)ccc3c2[nH]1 [JAK Inhibitor I] | -23.5% | -101% | -5.54% | 20.7% | -71.6%
5 | COc1cc2ncnc(Nc3ccc(O)c(Br)c3)c2cc1OC [JAK3 Inhibitor II] | -13.3% | -52.6% | -6.47% | 25.3% | -53.6%
6 | Cc1cc(C=C2C(=O)C=CC2=O)cc(C)c1O | 32.9% | 68.1% | 10.9% | -26.2% | 32.3%
7 | c1nc2c(NC3CCCCC3)nc(Nc3ccc(N4CCOCC4)cc3)nc2[nH]1 [Reversine] | 91% | 89.5% | 7.75% | 85.6% | 63.1%
8 | CS(=O)(=O)c1ccc(-c2nc(-c3ccc(F)cc3)c(-c3ccncc3)[nH]2)cc1 | 37.9% | 63% | -4.16% | 14.7% | 52.9%
9 | C[C@@H](N)C1CCC(C(=O)Nc2ccncc2)CC1 (stereo not given in full) | -13.2% | -4.77% | -5.27% | 9.93% | -47.5%
10 | O=C1Nc2ccc(Br)cc2/C1=C/c1cc2c([nH]1)CCCC2 [VEGF Receptor 2 Kinase Inhibitor II] | 16.3% | -22.2% | -11.9% | -141% | 8.31%
11 | N#CCCc1ccc2c(c1)-c1[nH]c3ccc([N+](=O)[O-])cc3c1CC(=O)N2 [Alsterpaullone, 2-Cyanoethyl] | 55.6% | 51.8% | -1.58% | 45.1% | 72.9%
12 | CC[n+]1c(/C=C/N(C)c2ccccc2)n(-c2ccccc2)c2ccc(-c3nc4ccccc4s3)cc21 [Akt Inhibitor IV] | 53.2% | 56.7% | -4.76% | 92.1% | 78.2%
13 | NC(N)=NCCNS(=O)(=O)c1cccc2cnccc12 [HA 1004, Dihydrochloride] | -14.8% | -0.694% | -2.73% | -8.89% | -48.5%
14 | Cn1nc2c3c(cccc31)C(=O)c1ccccc1-2 [JNK Inhibitor, Negative Control] | -37.2% | -36.9% | 0.304% | 24.3% | -59.1%
15 | OCC(O)CCO/N=C1\C(c2c(O)[nH]c3ccccc23)=Nc2ccccc21 (stereo not given) [Indirubin Derivative E804] | -31.7% | 0.993% | -5.02% | 85.4% | 67.7%
16 | CCN(CC)CCNC(=O)c1c(C)[nH]c(/C=C2\C(=O)Nc3ccc(Cl)cc32)c1C | 62.3% | 70% | -10.6% | 52.4% | 74.3%
17 | COc1nccc(-c2c(-c3ccc(F)cc3)ncn2C2CCC(O)CC2)n1 (stereo not given) | 46.2% | 34.2% | -8.71% | -18.3% | 19.8%
18 | NC(=O)Nc1sc(-c2ccccc2)cc1C(N)=O [IKK-2 Inhibitor VI] | -32% | -1.17% | -16% | 28.5% | -60%
19 | NS(=O)(=O)c1ccc(N=Nc2c(O)[nH]c3ccc(Br)cc23)cc1 [Cdk2 Inhibitor II] | 14.7% | 31.6% | -5.54% | 18.1% | -9.24%

Row | Compound | % inhibition of 4T1 cell number (substrate: Matrigel) | % inhibition of 4T1 cell number (substrate: gelatin) | % inhibition of 4T1 cell number [1] | % inhibition of 4T1 cell number [2] | % inhibition of 4T1 cell number (substrate: plastic)
20 | N#C/C(=C\c1ccc(O)c(O)c1)C(=O)NCc1ccccc1 | -13.1% | 42.5% | -21.1% | 15.2% | -38%
21 | O=Nc1c(-c2c(O)[nH]c3cc(Br)ccc23)[nH]c2ccccc12 [GSK-3 Inhibitor IX] | -37.5% | -7.89% | -2.79% | 55.1% | 42.2%
22 | O=c1c2ccccc2[nH]c(=S)n1CCN1CCC(=C(c2ccc(F)cc2)c2ccc(F)cc2)CC1 [Diacylglycerol Kinase Inhibitor II] | 8.29% | -29.1% | -1.99% | -11% | -33.4%
23 | CC[C@H](CO)Nc1nc(NCc2ccc(-c3ccccn3)cc2)c2ncn(C(C)C)c2n1 [CR8, (R)-Isomer] | 99.5% | 98.7% | -11.2% | 96% | 96.7%
24 | c1ccc(-c2cnc(Nc3ccc(OCCN4CCCC4)cc3)s2)cc1 [Flt-3 Inhibitor III] | 95.2% | 88.5% | 5.06% | 65.3% | 72.6%
25 | c1ccc(-c2n[nH]c3c2oc2ccccc23)cc1 | -3.87% | -77.4% | -1.95% | -3.97% | -64.2%
26 | O=C(Nc1ccncc1)Nc1c(Cl)cc(Cl)cc1Cl [Rho Kinase Inhibitor II] | -9.94% | -2.18% | -4.7% | -19.5% | -18.6%
27 | CCCCCCOC(=O)[C@]1(O)C[C@@H]2O[C@@]1(C)n1c3ccccc3c3c4c(c5c6ccccc6n2c5c31)C(=O)NC4 | -41.8% | -0.139% | -8.63% | 13.5% | -74.7%
28 | O=[N+]([O-])c1ccc(-c2nc(-c3ccc(F)cc3)c(-c3ccncc3)[nH]2)cc1 | -4.18% | 12% | -11.4% | 26.1% | -60.5%
29 | COc1cc2ncnc(N3CCN(C(=O)Nc4ccc(Oc5ccccc5)cc4)CC3)c2cc1OC [PDGF Receptor Tyrosine Kinase Inhibitor III] | -4.76% | -15.1% | -1.37% | 49.3% | -34.7%
30 | NCCCn1cc(C2=C(c3c[nH]c4ccccc34)C(=O)NC2=O)c2ccccc21 [Bisindolylmaleimide III, Hydrochloride] | 50.6% | 46.1% | 12.7% | -60.9% | 37.2%
31 | Cc1cncc2cccc(S(=O)(=O)N3CCCN(C(=O)CN)C[C@@H]3C)c12 [Rho Kinase Inhibitor IV] | -39.7% | -28.9% | 92.9% | 15.7% | -103%
32 | Cc1ccc(S(=O)(=O)/C=C/C#N)cc1 | 18.5% | 38.2% | -8.23% | -0.662% | 5.77%
33 | Nc1[nH]nc2nnc(-c3c(-c4ccccc4)nn4ccccc34)cc12 | -37.8% | -5.47% | -14.3% | 1.41% | -58.3%
34 | Cc1ccc(NC2=CC(=O)c3sc(C)nc3C2=O)cc1 [Cdk4 Inhibitor III] | -14.1% | 30.5% | 99.5% | 12.4% | -21.1%
35 | Nc1nccc(-c2c(-c3ccc(F)cc3)ncn2C2CCNCC2)n1 | -17.8% | -10.4% | 11.7% | 29.5% | -59.1%
36 | O=C(O)C=Cc1cc(Br)c(Br)c(Br)c1Br [Casein Kinase II Inhibitor III, TBCA] | 33.8% | 27.7% | 2.78% | 2.33% | 40.6%
37 | Nc1n[nH]c(N)c1N=Nc1ccc(O)cc1 [Cdk9 Inhibitor II] | 11% | 10.5% | -8.89% | -4.98% | 12%
38 | COc1cc2ncc(-c3ccccc3)nc2cc1OC | 20.6% | 47% | -16.1% | 27.8% | 39.5%

Row | Compound | % inhibition of 4T1 cell number (substrate: Matrigel) | % inhibition of 4T1 cell number (substrate: gelatin) | % inhibition of 4T1 cell number [1] | % inhibition of 4T1 cell number [2] | % inhibition of 4T1 cell number (substrate: plastic)
39 | CNc1cc2c(Nc3cccc(Br)c3)ncnc2cn1 | -6.51% | -93.8% | 25.4% | 6.09% | -25.5%
40 | O=C1NC(=O)c2c1c1c3ccccc3[nH]c1n1cncc21 [Isogranulatimide] | -41.6% | -25.6% | -7.38% | 9.11% | -78.2%
41 | C[S+]([O-])c1ccc(-c2nc(-c3ccc(F)cc3)c(-c3ccncc3)[nH]2)cc1 (stereo not given) | 28.8% | 44.4% | 99.2% | 14.9% | 23.3%
42 | COc1cc2ncn(-c3cc(OCc4ccccc4S(C)(=O)=O)c(C#N)s3)c2cc1OC [IKK-3 Inhibitor IX] | -14.6% | -1.27% | 1.67% | 6.5% | -26.7%
43 | COc1cc(Nc2ncc3ccn(-c4cccc(CCC#N)c4)c3n2)cc(OC)c1OC [Keratinocyte Differentiation Inducer] | 91.6% | 89% | 93.7% | 97.6% | 94.4%
44 | Cc1cc2ncc(-c3ccccc3)nc2cc1C | 1.93% | 65.9% | -4.16% | 30.3% | 45.2%
45 | Fc1ccc(-c2nc3n(c2-c2ccncc2)CCS3)cc1 | 28.9% | 18.4% | -11.4% | 18.8% | 9.54%
46 | O=C(O)c1ccc2c3c1cccc3c(=O)n1c3ccccc3nc21 | 30.6% | 44.3% | -11.4% | 31.2% | 32.2%
47 | CC(C)[C@H](CO)Nc1nc(Nc2cccc(Cl)c2)c2ncn(C(C)C)c2n1 [Purvalanol A] | -8.87% | 15.8% | 83.6% | 40.3% | -20.5%
48 | O=C1C(Cl)=C(N2C(=O)CCC2=O)C(=O)c2ccccc21 [MEK Inhibitor II] | -30.5% | -13.5% | -5.8% | 50.2% | -66.5%
49 | COc1ccc2c(c1)c(C1=C(c3c[nH]c4ccccc34)C(=O)NC1=O)cn2CCCN(C)C | -19.1% | -76.7% | -27.2% | 11.8% | -63.4%
50 | O=C1NC(=O)C(c2cn(CCCO)c3ncccc23)=C1c1cnccn1 [GSK-3b Inhibitor XI] | 26.7% | 30.4% | 0.393% | 15.6% | 44.6%
51 | COc1ccc(COc2ccc(Cc3cnc(N)nc3N)cc2OC)cc1 [cFMS Receptor Tyrosine Kinase Inhibitor] | -15.7% | -87.3% | 2.62% | 11.3% | -59.7%
52 | CCC(CO)Nc1nc(NCc2ccccc2)c2ncn(C(C)C)c2n1 [Roscovitine, (S)-Isomer] | -4.8% | 59.2% | 1.55% | 29.4% | -6.54%
53 | COc1ccc(Cl)cc1NC(=O)Nc1cc(C)nc2ccccc12 [IGF-1R Inhibitor II] | -4.34% | -99% | -3.14% | -1.23% | -44.3%
54 | O=S(=O)(c1cccc2cnccc12)N1CCCNCC1 [HA 1077, Dihydrochloride] | 25.3% | 21.7% | -23.5% | 4.22% | 21.9%
55 | Oc1ccc(-c2nc(-c3ccc(F)cc3)c(-c3ccncc3)[nH]2)cc1 | 19.2% | 56% | -2.55% | 38.9% | 30.1%
56 | O=S(=O)(c1cccc2c(I)cccc12)N1CCCNCC1 [ML-7, Hydrochloride] | 23% | 24.2% | -1.62% | 33.6% | -7.72%
